From PubChem
Hits are enriched below; roughly 7.4% of the tested compounds scored in any of these assays.
SMN2 splice enh = SMN2 splice variant enhancement | HEK293 SMN2-luciferase splicing reporter, luminescence, 30-36 h | Potency, µM (titrated, usually from 46.1 µM), without a hit: at the highest dose activity change, positive = activation, actives largely listed as activators | 210,000 tested, 2.8% active; also: % of control where 0% means no effect; nearly all actives have a fitted effect of over 55% in size
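qHTS luciferase splicing reporter: luminescence rises when SMN2 exon 7 is included in transfected HEK293 cells. Compound exposure lasted 30-36 h at 37C, with 4.5 mM final sodium butyrate as control, followed by a ONE-Glo read.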
Rab9 promoter act = activators of Rab9 promoter. Huh7 Rab9 promoter-luciferase reporter, luminescence, 24 h. AID 485297. Potency, µM (doses to about 9.22 µM), inactives show at the highest dose activation, negative = inhibition, most hits filed as activators. 320,000 tested, 2.8% active; also: % of control where 0% means no effect; nearly all actives have a fitted effect of over 60% in size
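Promoter activation is measured as luciferase luminescence in Huh7 cells stably transfected with a Rab9 promoter–luciferase construct, following 24 h compound exposure at 37 °C and 10 min reagent incubation at ambient temperature.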
Luc counter = Kinase-Glo luciferase inhibition (counter-screen). Kinase-Glo luciferase, ATP luminescence, 8 min. Potency, µM (series often up to 38.3 µM), for the others: at the highest dose activity change, negative = inhibition, most hits filed as inhibitors. 200,000 tested, 0.28% active. AID 1379; also: % is scaled to controls: 0 for no effect and ±100 for the full control effect; nearly all actives have a fitted effect of over 60% in size
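Substrate mix (final 50 mM imidazole pH 7.2, 50 mM KCl, 7 mM MgCl2, 10 uM ATP, 0.01% Tween 20, 0.05% BSA) plus pin-tool compound, then Kinase-Glo detection mix; 8 min ambient, luminescence read.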
FLuc counter = counter-screen for miR-21 project: firefly luciferase inhibitors or activators. 360,000 tested, 6.9% active. Potency, µM (highest dose often 57.5 µM), for inactives: at the highest dose activity change, negative = inhibition, hits mostly inhibitors. purified FLuc, Km substrates, luminescence inhibition;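 also: plate controls were vehicle for no effect and reference inhibitor for full effect; nearly all actives have a fitted effect of over 55% in size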
Target sequence (P08659 whole entry, looked up): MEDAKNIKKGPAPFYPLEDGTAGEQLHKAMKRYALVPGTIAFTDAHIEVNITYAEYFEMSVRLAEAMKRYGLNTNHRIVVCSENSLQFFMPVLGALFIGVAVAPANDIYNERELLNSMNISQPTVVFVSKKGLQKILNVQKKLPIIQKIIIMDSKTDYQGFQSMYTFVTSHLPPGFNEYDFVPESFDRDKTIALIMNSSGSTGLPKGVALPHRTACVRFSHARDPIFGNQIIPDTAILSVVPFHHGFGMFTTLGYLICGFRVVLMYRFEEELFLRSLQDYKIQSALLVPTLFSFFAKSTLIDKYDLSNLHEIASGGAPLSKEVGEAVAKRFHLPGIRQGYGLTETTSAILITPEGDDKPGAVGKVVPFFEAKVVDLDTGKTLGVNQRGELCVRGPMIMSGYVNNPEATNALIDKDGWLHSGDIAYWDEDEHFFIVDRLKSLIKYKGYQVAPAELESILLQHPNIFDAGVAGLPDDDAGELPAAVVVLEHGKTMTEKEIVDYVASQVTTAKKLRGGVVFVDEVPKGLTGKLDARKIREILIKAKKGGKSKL
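Biochemical qHTS of compounds, final roughly 60 µM downward over six points, against 10 nM purified firefly luciferase using Km concentrations of substrates (10 uM D-luciferin, 10 uM ATP) in Tris acetate pH 7.5 buffer; luminescence output.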
NPC1 prom act = activates the NPC1 promoter. Potency, µM (titrated, usually from 9.22 µM), for inactives: at the top dose activation, most hits filed as activators. Huh7 NPC1 promoter luciferase reporter, 24 h. 320,000 tested, 2.4% active. AID 485313; also: % of control where 0% means no effect; nearly all actives have a fitted effect of over 60% in size
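Quantitative HTS used a cell-based reporter: Huh7 cells stably bearing the NPC1 promoter upstream of luciferase were treated with compounds for 24 h, and promoter activation was read as luminescence.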
ELG1 genotoxic = inducers of genotoxicity in HEK293T ELG1-luciferase cells; HEK293T ELG1-luciferase reporter, luminescence, 16 h; Potency, µM (top dose mostly 46 µM), for inactives: at the highest dose activity change, positive = activation, actives largely listed as activators; 330,000 tested, 1.3% active; AID 504466; also: % of control where 0% means no effect; nearly all actives have a fitted effect of over 60% in size
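16 hr compound incubation (37 °C, 5% CO2) of HEK293T cells carrying luciferase-tagged ELG1; luciferase then measured by ONE-Glo luminescence after 30 min at RT.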
Active calls of the source: *; ? = inconclusive; . = not tested or not shown. Calls follow the shape of the dose curve; as a rule, active = well fitted curve in the direction sought with a large enough effect; inconclusive = small, poorly fitted or top-dose-only effect, or another doubt; inactive = no such curve, though single readings can be large; an effect the other way counts as inactive or inconclusive. Potency is read from the fitted curve at half-maximal effect.

SMILES | SMN2 splice enh | Rab9 promoter act | Luc counter | FLuc counter | NPC1 prom act | ELG1 genotoxic
O=S(=O)(N/N=C\c1ccc2c(c1)OCO2)c1ccccc1 | . | 0% | . | 21µM* | 0% | 8%
COc1cc(/C=N/Nc2ccccc2)ccc1OC(=O)c1cccs1 | ? | 15% | -4% | 21µM* | 5% | ?
COc1cccc2c1OCC/C2=N\NC(=O)COc1ccc(C)cc1 | 30% | 1% | -3% | 15µM* | -1% | 7%
O=C(CSc1nc(-c2ccccc2)[nH]c1-c1ccc(F)cc1)NC1CCCC1 | -10% | . | . | -8% | . | .
O=C(O)COn1c(-c2ccc(Cl)cc2)nc2ccc(Cl)cc21 | 16% | 7% | 5% | 9.5µM* | 2% | ?
Cc1nn(-c2ccccc2)c(Cl)c1/C=N/O | ? | 0% | -3% | ? | -6% | 8%
Cc1cccc(/C=C2\CCC(=C3SCCCS3)C2=O)c1 | ? | 0.089µM* | ? | 0.085µM* | 0.32µM* | ?
Cc1nc(N)sc1-c1csc(Nc2ccccc2)n1 | 11µM* | 2.8µM* | 0% | 11µM* | ? | 16%
N#Cc1nc(-c2ccco2)oc1NCCc1ccccc1 | 7% | 8% | 0% | ? | 9% | 3%
O=C(Nc1ccc(CN2CCOCC2)cc1)c1ccc(Br)o1 | . | ? | . | 19µM* | 3.2µM* | ?
COC(=O)c1cc(N=Nc2c(C)[nH]c3ccccc23)cc(C(=O)OC)c1 | . | -9% | . | -1% | 0% | 2%
COC(=O)[C@H]1CC2(CC=C(C)C)C(=O)[C@@](CC=C(C)C)(C(=O)C(C(=O)c3ccccc3)=C2OC)C1(C)C (tested in a mixture with another compound) | -5% | . | 1% | . | . | .
Cc1ccc(NC(=O)CSc2nnc(CN3CCOCC3)n2C)cc1C | -43% | -4% | 18% | -3% | -1% | -1%
CCOc1ccc(NC(=O)Cn2sc3nc(C)cc(C)c3c2=O)cc1 | . | -2% | . | ? | -2% | -1%
NC(=O)CC(NC(=O)Cc1ccc(Cl)cc1)c1ccc(N2CCC(Cc3ccccc3)CC2)c([N+](=O)[O-])c1 (stereo not drawn) | . | -3% | . | 1% | -2% | 1%
CCN(CCn1cccn1)Cc1cn[nH]c1-c1cccc2ccccc12 | . | 1% | . | 1% | -1% | 0%
COc1ccc(C(=O)Nc2noc3ccccc23)cc1 | ? | . | . | 0.24µM* | . | .
COc1cc(OC)c(NC(=O)c2ccccc2F)cc1Cl | 13% | 14% | -1% | ? | 6% | 3%
COc1ccc(C(=S)N2CCC(C(N)=O)CC2)cc1Br | 2% | -1% | 2% | -8% | -5% | 5%
Cc1cccc(N/N=C/c2ccccc2O)c1 | 11µM* | 4µM* | -2% | 6µM* | ? | ?
O=C(CNC(=O)c1ccccc1)Nc1ccsc1C(=O)O | . | -1% | 6% | -8% | -4% | 0%
CN(C)c1ccc(-c2nnn(Cc3ccccc3Br)n2)cc1 | 12% | ? | -2% | 13µM* | ? | ?
CCOc1cc(/C=N/NC(=O)c2ccc(-c3csc(Nc4ccc(C)cc4)n3)cc2)ccc1OCC(=O)O | 13µM* | 2.8µM* | 1% | ? | 3.2µM* | -3%
O=C(CNC(=O)c1cccc(Cl)c1)N/N=C/C=C/c1ccccc1 | -10% | -8% | -1% | -11% | 7% | 2%
O=C(Nc1ccc(-c2n[nH]c(=S)o2)cc1)c1ccccc1 | . | 7% | . | 8.5µM* | 10% | 8%
SMILES | SMN2 splice enh | Rab9 promoter act | Luc counter | FLuc counter | NPC1 prom act | ELG1 genotoxic
O=[N+]([O-])c1ccc(Cl)c(-c2ccc(/C=N/c3c(-c4ccco4)nc4ccccn34)o2)c1 | 22% | ? | -2% | -19% | 19% | 2%
Cc1cc(N)n(-c2ccc(S(=O)(=O)c3ccc(C(C)C)cc3)cc2)n1 | -50% | 1% | 1% | 2% | -12% | -5%
COc1cc2c(cc1OC)C(COc1ccc(F)cc1)N(C(=O)c1cccc(F)c1)CC2 (stereo not drawn) | . | . | . | -3% | . | .
COc1ccc(Nc2cc(C(=O)NCc3ccccc3)c3ccccc3n2)c(OC)c1 | -1% | . | . | 8.5µM* | . | .
C=CCn1c(SCC(=O)Nc2ccc(-c3nc4ccc(C)cc4s3)cc2)nnc1-c1ccccc1 | 0.79µM* | 0.5µM* | -3% | 2.4µM* | ? | ?
CCOC(=O)N1CCC(N2C(=O)c3ccc(C(=O)NCCOC)cc3C2=O)CC1 | . | -3% | . | 2% | -3% | -1%
Cc1ccnc(N2CCCC(C(=O)Nc3ccc(C)c(C)c3)C2)n1 (stereo not drawn) | . | -1% | . | 1% | 3% | -18%
O=C1c2ccccc2C(=O)N1CCN1CCc2ccccc21 | 25% | ? | -6% | 13µM* | ? | ?
CC(C)(C)c1ccc(-c2nc(C#N)c(NCc3ccncc3)o2)cc1 | . | ? | . | 6µM* | 16% | ?
CCN=C1SC(C(=O)Nc2ccc(OC)cc2)CC(=O)N1CC (stereo not drawn) | -2% | -3% | 3% | -3% | -1% | -5%
Cc1ncc(CO)c(CNc2ccc(-c3nc4ccccc4[nH]3)cc2)c1O | . | 1.6µM* | . | 3.4µM* | 1µM* | ?
Cc1cc(C(=O)Nc2ccc3c(c2)OCCO3)co1 | . | 4.5µM* | -17% | 3.4µM* | 3.2µM* | ?
O=C(c1cc(-c2cccs2)nc2ccccc12)N1CCN(c2ccccc2)CC1 | -17% | -1% | -1% | 11µM* | -9% | -13%
S=C(Nc1ccc(Nc2ccccc2)cc1)N1CCN(c2ncccn2)CC1 | -3% | -13% | 4% | -2% | -6% | -1%
O=C(Nc1cccc(F)c1)N1CCCC2(CCN(C(=O)c3ccco3)CC2)C1 | 6% | . | 0% | . | . | .
COc1cc(/C=N/NC(=O)c2nc3ccccn3c2C)cc(OC)c1O | 19% | -4% | -2% | -4% | -4% | -3%
O=C(CSc1nnc(NC(=O)c2c(F)cccc2F)s1)Nc1ccc(F)cc1 | . | 2.2µM* | -1% | -4% | ? | 19%
O=C(/C=C/c1ccccc1)N1CCC(c2ccccc2)C1 (stereo not drawn) | 11µM* | 1.6µM* | -3% | 4.8µM* | 3.2µM* | 6.5µM*
CCc1ccc(NC(=O)Cc2ccc(OC)cc2)cc1 | ? | 3% | -2% | ? | 18% | 13%
